Screens from PubChem BioAssay.
JMJD2A Tudor – inhibitors of human JMJD2A Tudor domain; Potency, µM (series often up to 114 µM), for the others: top-dose activity change, negative = inhibition, actives largely listed as inhibitors; AlphaScreen JMJD2A-Tudor / H3K4me3 peptide binding; actives 4.4% (n = 390,000); O75164; further: on the % scale 0 is the no-effect control and ±100 the full control effect; nearly all actives have a fitted effect of over 50% in size
BAZ2B inh – blocks human BAZ2B; Potency, µM (doses to about 114 µM), inactives show at the top dose activity change, negative = inhibition, hits mostly inhibitors; Q9UIF8; AID 504333; AlphaScreen BAZ2B-H3K14Ac peptide displacement; actives 4.4% (n = 360,000); further: on the % scale 0 is the no-effect control and ±100 the full control effect; nearly all actives have a fitted effect of over 60% in size
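AlphaScreen displacement: compounds (up to 110uM) incubated 30 min at room temperature with a preformed 50 nM BAZ2B/50 nM biotinylated H3K14Ac peptide complex in PBS pH 7.4 with Tween-20. Donor and acceptor beads at 10 ug/mL final added, 20 min light-protected before reading.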
G9a inh – blocks human histone lysine methyltransferase G9a. Q96KQ7. G9a H3K9 monomethylation, AlphaScreen, 2 h. Potency, µM (doses to about 102 µM), without a hit: at the highest dose activity, negative = inhibition, most hits filed as inhibitors. actives 8.8% (n = 350,000); further: on the % scale 0 is the no-effect control and ±100 the full control effect; nearly all actives have a fitted effect of over 75% in size
Target sequence (Q96KQ7 913-1193 limits assumed): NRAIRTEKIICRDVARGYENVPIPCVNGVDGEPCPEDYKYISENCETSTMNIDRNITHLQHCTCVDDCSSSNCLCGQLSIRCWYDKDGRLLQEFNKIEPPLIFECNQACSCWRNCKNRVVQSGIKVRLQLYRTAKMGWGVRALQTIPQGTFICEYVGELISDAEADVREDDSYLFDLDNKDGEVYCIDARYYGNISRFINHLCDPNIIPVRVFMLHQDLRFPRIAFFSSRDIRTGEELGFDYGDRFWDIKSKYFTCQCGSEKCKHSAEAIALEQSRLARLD
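Readings reflect AlphaScreen signal from monomethyl-H3K9 antibody detection. HMT at 20 nM; substrate b-H3K9 500 nM; cofactor SAM 20 uM; 2 h RT reaction; compounds tested as titrations in qHTS with 15 min preincubation.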
GLS inh – inhibitors of human glutaminase (GLS); actives 0.21% (n = 410,000); Potency, µM (highest dose often 45.5 µM), without a hit: at the top dose activity change, negative = inhibition, most hits filed as inhibitors; GLS enzymatic activity, qHTS titration; O94925; further: on the % scale 0 is the no-effect control and ±100 the full control effect
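Assay buffer: 45 mM KH2PO4 pH 8.2, 0.02% Tween-20. hKGA acts on L-glutamine (1 mM solution added); product glutamate is reported by an oxidase/peroxidase Amplex Red coupling, with fluorescence taken at baseline and 30 min.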
HP1b chromo inh – HP1-beta chromodomain-methylated histone interaction inhibition; AlphaScreen HP1-beta / biotin-H3K9me3 peptide binding; Potency, µM (top dose mostly 114 µM), for the others: at the highest dose activity change, negative = inhibition, hits mostly inhibitors; actives 0.56% (n = 390,000); P83916; further: nearly all actives have a fitted effect of over 70% in size
Target sequence (P83916 whole entry, looked up): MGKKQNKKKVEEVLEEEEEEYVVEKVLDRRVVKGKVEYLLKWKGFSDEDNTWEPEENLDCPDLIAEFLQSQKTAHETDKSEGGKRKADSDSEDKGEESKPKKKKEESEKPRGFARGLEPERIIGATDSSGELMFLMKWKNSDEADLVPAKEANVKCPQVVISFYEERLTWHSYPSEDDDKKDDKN
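AlphaScreen: HP1-beta (50 nM) preformed 30 min with biotin-H3(1-18)K9me3 peptide (50 nM) in PBS pH 7.4, 0.01% Tween-20. Compound added for 30 min at RT, then streptavidin donor/nickel chelate acceptor beads (10 ug/mL) for 30 min.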
Active calls of the source: *; [ ] = remark or other dose. Compounds with a hit are over-represented: about 10% of the library has one in this group of screens. The call rests on the fitted dose curve; in most records, active means well fitted curve in the direction sought with a large enough effect; inconclusive means small, poorly fitted or top-dose-only effect, or another doubt; inactive means no such curve, though single readings can be large; an effect the other way counts as inactive or inconclusive. Potency means the concentration at half of the fitted maximal effect.

What do the screens show for `COc1cccc(-c2cc(C(=O)Nc3cc(Cl)ccc3O)on2)c1`?
JMJD2A Tudor: inconclusive; BAZ2B inh: inconclusive; G9a inh: 13µM*; GLS inh: -10%; HP1b chromo inh: -1%

What do the screens show for `COCCCn1c(=S)[nH]c2sc3c(c2c1=O)CCCS3`?
JMJD2A Tudor: -18%; BAZ2B inh: inconclusive; G9a inh: 4.5µM*; GLS inh: 10%; HP1b chromo inh: 27%

How did CCCC1OC2CC3C4CCC5=CC(=O)C=CC5(C)C4C(O)CC3(C)[C@]2(C(=O)CO)O1 (some centres undefined) do in these assays?
G9a inh: -3%[2.33 µM]

Results for CC(C)Oc1ccc(CNC(=O)c2sc3ncccc3c2-n2cccc2)cc1 ?
JMJD2A Tudor: -1%; BAZ2B inh: 2%; G9a inh: -3%[59 µM]; GLS inh: 1%; HP1b chromo inh: 13%[57 µM]

What do the screens show for `COc1ccc(CN2C[C@@H](CO)O[C@@H](n3cnc4c(NC5CC5)ncnc43)C2)cc1`?
GLS inh: 3%

How did COc1cc(/C=N/Nc2ccc(Cl)c(C(=O)O)c2)ccc1OC(=O)c1ccco1 do in these assays?
JMJD2A Tudor: -14%; BAZ2B inh: inconclusive; G9a inh: 22µM*; GLS inh: 0%; HP1b chromo inh: 8%

What do the screens show for `Cc1cnc(CN(C)C(=O)C2CCC(=O)N(CCc3ccc(Cl)cc3)C2)[nH]1` (centres undefined)?
GLS inh: -1%

How did O=C(Cn1nc(CNc2ccc(Cl)cc2)[n+]2c1CCCCC2)c1ccc(Br)cc1 do in these assays?
JMJD2A Tudor: -34%; BAZ2B inh: inconclusive; G9a inh: inconclusive; GLS inh: -13%; HP1b chromo inh: -11%

Results for COc1ccc(OC)c(C2CC(=O)N(c3cccc(C)c3)C3=C2C(=O)OC3)c1 (centres undefined) ?
JMJD2A Tudor: -25%; BAZ2B inh: inconclusive; G9a inh: 7%[59 µM]; GLS inh: 0%; HP1b chromo inh: 7%

Results for CCOC(=O)c1csc(-c2ccc(OC)c(OC)c2)n1 ?
JMJD2A Tudor: -4%; BAZ2B inh: 5%; G9a inh: -3%; GLS inh: 0%; HP1b chromo inh: 34%

Results for O=C(CSc1ccccc1C(=O)O)NC1CCCCCC1 ?
JMJD2A Tudor: 10µM*; BAZ2B inh: -3%; G9a inh: -37%; GLS inh: -1%; HP1b chromo inh: -24%

What do the screens show for `Cn1cccc1Cc1nnc(SCC(=O)NCc2ccccc2)n1-c1ccc(F)cc1`?
JMJD2A Tudor: -34%; BAZ2B inh: inconclusive; G9a inh: 50µM*; GLS inh: -2%; HP1b chromo inh: 17%

Results for C/C(=N\O)C(C)(C)Nc1ccc(Br)cc1 ?
JMJD2A Tudor: -22%; BAZ2B inh: 3%; G9a inh: -44%; GLS inh: 5%; HP1b chromo inh: 36%

How did CC(C)(C)c1ccccc1OCCCCCn1ccnc1 do in these assays?
JMJD2A Tudor: 2.8µM*; BAZ2B inh: 18µM*; G9a inh: inconclusive; GLS inh: inconclusive; HP1b chromo inh: inconclusive

What do the screens show for `COc1cccc(C2C(C#N)=C(N)Oc3cc(C)n(Cc4ccco4)c(=O)c32)c1` (centres undefined)?
JMJD2A Tudor: 10%; BAZ2B inh: 11%; G9a inh: 50µM*; GLS inh: 13%; HP1b chromo inh: 33%

Results for Cc1ccc([C@@]2(OC(=O)c3ccccc3)C(=O)N(C(=O)OC(C)(C)C)c3ccccc32)cc1 ?
GLS inh: -2%

Results for O=C(O)c1ccccc1Nc1ccc([N+](=O)[O-])c2nonc12 ?
JMJD2A Tudor: -31%; BAZ2B inh: 40µM*; G9a inh: 45µM*; GLS inh: 7%; HP1b chromo inh: inconclusive

How did CCN(CC)CCCNC(=O)CNC(=O)c1nn(-c2ccc(OC)cc2OC)c(=O)c2ccccc12 do in these assays?
GLS inh: -4%

What do the screens show for `CCCCC1(Br)C(=O)N(c2ccccc2)N(c2ccccc2)C1=O`?
JMJD2A Tudor: 18µM*; BAZ2B inh: inconclusive; G9a inh: inconclusive; GLS inh: 43%; HP1b chromo inh: inconclusive

What do the screens show for `O=C(NCCc1ccccc1)/C(=C\c1ccc([N+](=O)[O-])cc1)NC(=O)c1ccco1`?
JMJD2A Tudor: -15%; BAZ2B inh: -24%; G9a inh: 40µM*; GLS inh: 3%; HP1b chromo inh: 25%

How did Cn1cnc2c(=O)oc3ccc(S(=O)(=O)N4CCN(c5cccc(C(F)(F)F)c5)CC4)cc3c21 do in these assays?
JMJD2A Tudor: -15%; BAZ2B inh: -9%; G9a inh: -34%[59 µM]; GLS inh: 4%; HP1b chromo inh: 3%

What do the screens show for `CCCCCC(=O)NC(NC(=S)NC1CCS(=O)(=O)C1)C(Cl)(Cl)Cl` (centres undefined)?
JMJD2A Tudor: -6%; BAZ2B inh: 19%; G9a inh: 25µM*; GLS inh: -6%; HP1b chromo inh: 17%

How did CC(=O)NC(CCS(C)(=O)=O)C(=O)Nc1ccccc1 (centres undefined) do in these assays?
JMJD2A Tudor: -19%; BAZ2B inh: -4%; G9a inh: -7%[59 µM]; GLS inh: -6%; HP1b chromo inh: 16%

How did Cc1cc(C)cc(N=Cc2[nH]c3ccc(Br)c(Cl)c3c2O)c1 do in these assays?
JMJD2A Tudor: inconclusive; BAZ2B inh: inconclusive; G9a inh: 13µM*; GLS inh: 20%; HP1b chromo inh: inconclusive

What do the screens show for `COc1cc(C(=O)NCCc2sc(-c3cccc(F)c3)nc2C)cc(OC)c1OC`?
JMJD2A Tudor: -3%; BAZ2B inh: 1%; G9a inh: 3%[59 µM]; GLS inh: 3%; HP1b chromo inh: 26%[57 µM]

How did Cc1cc(C)c2nc3nc(C)c(C)cc3c(N)c2c1 do in these assays?
JMJD2A Tudor: -2%; BAZ2B inh: -24%; G9a inh: 50µM*; GLS inh: -5%; HP1b chromo inh: 12%

How did COc1ccc(S(=O)(=O)N2CCCN(CC(=O)Nc3ccc(OC)c(Cl)c3)CC2)cc1 do in these assays?
JMJD2A Tudor: -20%; BAZ2B inh: -9%; G9a inh: 45µM*; GLS inh: 13%; HP1b chromo inh: 44%
